The results in this text go back to PubChem BioAssay (NCI).

About 83,000 compounds went through this panel and 20% of them were active in at least one assay; those are over-represented in the sample as a whole.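 Treatment: one concentration, 48 hours, 96-well format. Scoring: percent growth, with anything below 10 considered active.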 A number with no mark means an inactive call. Activity calls are given as the source filed them.

Experiment in all cases: NCI-60 one-dose screen, 48 h (100 = growth as untreated, 0 = no growth, -100 = all killed)
Holding throughout (conditions): 10 µM

In test [1] the test system is HCT-15 colon.
Test [2] deals with HT29 colon.
Test [3] concerns SNB-75 CNS.
Test [4] relates to SNB-19 CNS.
The subject of test [5] is U251 CNS.
The test system of test [6] is PC-3 prostate.
For test [7], the system named is SK-MEL-5 melanoma.
Test [8] relates to UACC-62 melanoma.
For test [9], the system named is LOX IMVI melanoma.
Test [10] has as its system SK-MEL-28 melanoma.
Test [11] concerns SK-MEL-2 melanoma.
Test [12] has as its system EKVX NSCLC.
Test [13] concerns SN12C renal.
Test [14] deals with UO-31 renal.
Test [15] relates to TK-10 renal.
In test [16] the test system is ACHN renal.
Test [17] has as its system CAKI-1 renal.
In test [18] the test system is A498 renal.
Test [19] has as its system CCRF-CEM leukemia.
The subject of test [20] is MOLT-4 leukemia.

As to `CCN1CCN(c2ccc(NC(=O)Nc3ccc(-c4cc(C(=O)NC)c5ncccc5n4)cc3)cc2C(F)(F)F)CC1`, the growth in test [1] was -100% (active); in test [2] it was -100% (active); in test [3], -95% (active); in [4] it was -100% (active); in [5], -96.3% (active); in test [6] it was -77.9% (active). Besides, the growth in test [7] is -100% (active); in test [8], -99% (active); in test [9], -100% (active); in test [10], -100% (active); in test [11], -72.8% (active); in test [12], -100% (active). Moreover, the growth in test [13] is -96.5% (active); in test [14] it was -100% (active); in [15], -98.9% (active); in test [16] it was -100% (active); in [17], -100% (active); in [18], -98.4% (active). For the same compound, in [19], the growth is -52.5% (active).

Regarding `CC(C)NC(=O)c1cc(-c2ccc(NC(=O)Nc3ccc(N4CCN(C)CC4)c(C(F)(F)F)c3)cc2)nc2cccnc12`, the growth in [1] is -89.6% (active); in [2], -86.6% (active); in test [3], -96.2% (active); in test [4], -93.2% (active); in test [5] it was -86.2% (active); in test [6], -72.9% (active). The growth was -100% (active) in test [7]; -97.1% (active) in test [8]; -99.2% (active) in test [9]; -99.3% (active) in test [10]; -81.9% (active) in test [11]; -92.4% (active) in test [12]. The growth in [13] is -92.9% (active); in [14], -97.4% (active); in [15] it was -93.6% (active); in test [16], -100% (active); in test [17] it was -93.6% (active); in [18], -97.7% (active). In addition, in test [19], the growth was -43.6% (active).

`O=C(CSc1nnc(-c2c[nH]c3ccccc23)n1-c1ccccc1)c1ccccc1`: the growth was 79.4% in test [1]; 47.9% in [2]; 100% in test [3]; 19.2% in test [4]; 10.8% in test [5]; 65.8% in test [6]. For the same compound, the growth in test [7] was 90.7%; in test [8], 73.4%; in test [9] it was 29.2%; in test [10] it was 100%; in test [11], 91.9%; in [12], 68.4%. Further, the growth in test [13] was 44.7%; in test [14], 55.5%; in [15], 72%; in [16] it was 60.5%; in test [17], 53.2%; in test [18], 106%. The growth in [19] was 91.4%; in test [20], 90.6%.

Turning to `COc1cc(/C=C/C(=O)c2ccc(C(F)(F)F)cc2)ccc1Oc1nc(Nc2ccc(F)cc2)nc(N(C)C)n1`, the growth in test [1] is 70%; in test [2], 74.1%; in [3], 99.7%; in test [4] it was 83%; in test [5], 74.2%; in test [6], 76%. Moreover, the growth is 61.7% in test [7]; 57.7% in test [8]; 46.9% in test [9]; 85.9% in test [10]; 78.4% in test [11]; 66% in test [12]. In addition, the growth in test [13] was 69.6%; in test [14] it was 50.3%; in test [15], 88.5%; in test [16], 84.2%; in test [17] it was 69.6%; in test [18], 94.4%. The growth in test [19] was 64.8%; in test [20] it was 40.7%.

Consider `O=C1NC(=NC23CC4CC(CC(C4)C2)C3)N/C1=C\c1ccc2ncccc2n1`, for which the growth was -16.2% (active) in [1]; -17.4% (active) in [2]; -70.7% (active) in [3]; -7.61% (active) in test [4]; 5.17% (active) in test [5]; -0.602% (active) in [6]. Also, the growth was -68.3% (active) in test [7]; -64.4% (active) in test [8]; -42.6% (active) in test [9]; -30.2% (active) in test [10]; -94.8% (active) in [11]; -22% (active) in test [12]. Besides, the growth was 1.63% (active) in test [13]; -15.8% (active) in test [14]; 9.19% (active) in test [15]; -13% (active) in test [16]; -13.4% (active) in [17]; -28.3% (active) in [18]. In addition, the growth in [19] was -9.82% (active); in test [20], -10.9% (active).

With `COc1ccc(-c2cc(-c3cc(C(=O)c4ccc(Br)cc4)n4ccc(C)cc34)nc(N)c2C#N)cc1`, the growth in [1] is 89.6%; in [2] it was 77.4%; in [3], 108%; in [4] it was 91.3%; in test [5], 64.7%; in test [6], 89.4%. The growth in [7] was 87.5%; in [8] it was 81.2%; in test [9] it was 54.6%; in [10] it was 69.6%; in test [11] it was 107%; in test [12], 89.8%. The growth in [13] is 92.9%; in test [14], 64.3%; in [15] it was 132%; in test [16], 81.8%; in [17] it was 68.1%; in test [18], 134%. In addition, the growth was 98.2% in test [19] and 101% in test [20].

Consider `COc1cccc(-c2ccc(/C=N/NC(=O)c3[nH]c4ccc(Br)cc4c3-c3ccccc3)o2)c1`, for which the growth is 1.34% (active) in [1]; -9.03% (active) in [2]; 31% in test [3]; 40.3% in [4]; 7.57% (active) in [5]; 20.2% in [6]. The growth was -0.615% (active) in [7]; 28.8% in test [8]; 12.3% in [9]; 42.5% in test [10]; 19.2% in [11]; 50.1% in test [12]. Besides, the growth in test [13] is 5.67% (active); in [14], 39.2%; in test [15] it was 70.4%; in test [16], 22.3%; in [17] it was 26%; in test [18] it was 72.5%. The growth in test [19] is -5.45% (active); in test [20] it was 1.31% (active).

Turning to `COc1cnc2c(c1)C(=O)c1c-2n(CCCNCCO)c(=O)c2cc(OC)c(OC)cc12`, the growth in test [1] was 32.3%; in test [2], 12.1%; in test [3], 59.6%; in test [4], 18.7%; in test [5], 20.8%; in [6], 43.2%. The growth in test [7] was 12%; in [8] it was -2.88% (active); in test [9] it was -78% (active); in [10], 70.2%; in [11], 104%; in [12], 87.9%. Also, the growth is 18.4% in test [13]; 34% in [14]; 101% in test [15]; 3.42% (active) in test [16]; 12% in test [17]; 101% in [18]. The growth in [19] and in test [20] was 12.8% throughout.
